Experiment [1] is described as follows: NCI Yeast Anticancer Drug Screen. Data for the rad50 strain (AID 155).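 Also: 0% = growth of vehicle-only cultures of the same strain.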 Conditions: S. cerevisiae rad50 strain growth inhibition, hits give high values. A digest of the protocol:
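Genetically altered yeast (DNA repair pathway); compound treatment; growth inhibition vs vehicle ctrl.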

Experiment [2] is described as follows: NCI Yeast Anticancer Drug Screen. Data for the mec2-1 strain (AID 157). Conditions: S. cerevisiae mec2-1 strain, hits give high values. A digest of the protocol: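 Each compound was tested on mec2-1 yeast, a strain altered in DNA damage repair or cell cycle control. Growth inhibition is reported relative to vehicle.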
Experiment [3] is described as follows: NCI Yeast Anticancer Drug Screen. Data for the sgs1 mgt1 strain (AID 161).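 Also: 0% = growth of cultures given vehicle only.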 The note with it: S. cerevisiae sgs1 mgt1 strain, hits give high values. The gist of the method: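 Test agents were incubated with a DNA-repair-mutant yeast strain. Growth was then read and compared against vehicle-treated controls.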
Experiment [4] can be described thus: NCI Yeast Anticancer Drug Screen. Data for the cln2 rad14 strain (AID 165).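 Also: 0% = growth equal to vehicle treated cultures.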 Conditions: S. cerevisiae cln2 rad14 strain, hits give high values. A digest of the protocol:
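Test compounds were added to cln2 rad14 yeast cultures; inhibition of growth was then determined by comparison with vehicle treatment.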

The nature of experiment [5]: NCI Yeast Anticancer Drug Screen. Data for the bub3 strain (AID 167). Conditions: S. cerevisiae bub3 mutant strain, hits give high values. The gist of the method: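 Yeast carrying a defined mutation is treated with each compound, and growth is compared with that of vehicle-exposed cells to give inhibition.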
The nature of experiment [6]: NCI Yeast Anticancer Drug Screen. Data for the mlh1 rad18 strain (AID 175). The note with it: S. cerevisiae mlh1 rad18 strain growth inhibition, hits give high values. The gist of the method: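 Inhibition values reflect reduced growth of mutant yeast versus vehicle-treated controls following compound exposure; the mutations affect DNA damage repair.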
[7] abbreviates: at 5.0 µM (retest, dose inferred, filed as 0.5).
Setting [8] is: at 50.0 µM (retest, dose inferred, filed as 5.0).

This is part of a sample that, as a whole, favours compounds with a hit. Of some 79,000 tested, about 15% had one in any assay. Values without a mark were called inactive. The source made the active and inactive calls. Rule as the data show it: active = growth inhibition above about 70%; inactive = the rest.

The results in this text go back to PubChem BioAssay (NCI).

For `COc1ccc(C2CC(c3sc(Nc4ccc(C)cc4)nc3C)=NN2)cc1` (stereo not given), the growth inhibition in experiment [1] (setting [7]) is -1%; in experiment [1] (setting [8]) it was 20%; in experiment [1] (at 50.0 µM), 80.3% (active); in experiment [2] (setting [7]), -33%; in experiment [2] (setting [8]), 60%; in experiment [2] (at 50.0 µM), 62%. Also, the growth inhibition in experiment [3] (setting [7]) is -2%; in experiment [3] (setting [8]), 16%; in experiment [3] (at 50.0 µM), 71.4% (active); in experiment [4] (setting [7]), -1%; in experiment [4] (setting [8]), 38%; in experiment [4] (at 50.0 µM) it was 69.1%. Further, the growth inhibition in experiment [5] (setting [7]) is -4%; in experiment [5] (setting [8]), 32%; in experiment [5] (at 50.0 µM), 12.2%; in experiment [6] (setting [7]) it was -2%; in experiment [6] (setting [8]), 31%; in experiment [6] (at 50.0 µM), 59.9%.

In the case of `Cc1ccc2nc(CC(=O)c3cccnc3)c(CC(=O)c3cccnc3)nc2c1`, the growth inhibition was 7% in experiment [1] (setting [7]); 95% (active) in experiment [1] (setting [8]); 76.3% (active) in experiment [1] (at 50.0 µM); 12% in experiment [2] (setting [7]); 94% (active) in experiment [2] (setting [8]); 63.2% in experiment [2] (at 50.0 µM). Further, the growth inhibition was -1% in experiment [3] (setting [7]); 87% (active) in experiment [3] (setting [8]); 66.7% in experiment [3] (at 50.0 µM); 14% in experiment [4] (setting [7]); 96% (active) in experiment [4] (setting [8]); 76.3% (active) in experiment [4] (at 50.0 µM). Besides, the growth inhibition in experiment [5] (setting [7]) was 8%; in experiment [5] (setting [8]), 93% (active); in experiment [5] (at 50.0 µM) it was 60.7%; in experiment [6] (setting [7]) it was 1%; in experiment [6] (setting [8]), 91% (active); in experiment [6] (at 50.0 µM), 60.5%.

For `COc1cccc2c1C(=O)c1c(O)c3c(c(O)c1C2=O)C[C@@](O)(C(=O)CO)C[C@@H]3OC1CC(N)CC(C)O1` (stereo not given in full), the growth inhibition was 81% (active) in experiment [1] (setting [7]); 98% (active) in experiment [1] (setting [8]); 89.3% (active) in experiment [1] (at 50.0 µM); 24% in experiment [2] (setting [7]); 98% (active) in experiment [2] (setting [8]); 90.4% (active) in experiment [2] (at 50.0 µM). The growth inhibition in experiment [3] (setting [7]) is 61%; in experiment [3] (setting [8]), 99% (active); in experiment [3] (at 50.0 µM), 90.1% (active); in experiment [4] (setting [7]) it was 63%; in experiment [4] (setting [8]), 98% (active); in experiment [4] (at 50.0 µM) it was 85% (active). The growth inhibition in experiment [5] (setting [7]) is 76% (active); in experiment [5] (setting [8]) it was 99% (active); in experiment [5] (at 50.0 µM), 88.9% (active); in experiment [6] (setting [7]), 69%; in experiment [6] (setting [8]) it was 97% (active); in experiment [6] (at 50.0 µM), 92% (active).

Turning to `CNC(=S)N/N=C(\C=N\NC(=S)NC)c1ccccc1`, the growth inhibition in experiment [1] (setting [7]) is 7%; in experiment [1] (setting [8]) it was 32%; in experiment [1] (at 50.0 µM), 74.7% (active); in experiment [2] (setting [7]), -14%; in experiment [2] (setting [8]), 35%; in experiment [2] (at 50.0 µM), 37%. For the same compound, the growth inhibition in experiment [3] (setting [7]) is 3%; in experiment [3] (setting [8]), 37%; in experiment [3] (at 50.0 µM) it was 82.4% (active); in experiment [4] (setting [7]), 9%; in experiment [4] (setting [8]) it was 30%; in experiment [4] (at 50.0 µM) it was 37.8%. Moreover, the growth inhibition in experiment [5] (setting [7]) was -1%; in experiment [5] (setting [8]), 25%; in experiment [5] (at 50.0 µM), 59.5%; in experiment [6] (setting [7]), 0%; in experiment [6] (setting [8]) it was 44%; in experiment [6] (at 50.0 µM), 66.8%.

Take `CCC1CCC2C3CC=C4CC(OC(C)=O)C(N)CC4(C)C3CCC12C` (stereo not given): the growth inhibition in experiment [1] (setting [7]) is 6%; in experiment [1] (setting [8]) it was 96% (active); in experiment [1] (at 50.0 µM) it was 93% (active); in experiment [2] (setting [7]), 9%; in experiment [2] (setting [8]), 94% (active); in experiment [2] (at 50.0 µM), 92.3% (active). The growth inhibition was 4% in experiment [3] (setting [7]); 93% (active) in experiment [3] (setting [8]); 89.2% (active) in experiment [3] (at 50.0 µM); 45% in experiment [4] (setting [7]); 95% (active) in experiment [4] (setting [8]); 91.3% (active) in experiment [4] (at 50.0 µM). In addition, the growth inhibition in experiment [5] (setting [7]) was -5%; in experiment [5] (setting [8]) it was 95% (active); in experiment [5] (at 50.0 µM), 85.6% (active); in experiment [6] (setting [7]), 12%; in experiment [6] (setting [8]), 94% (active); in experiment [6] (at 50.0 µM) it was 91.8% (active).

For the compound `O=C(/C=C/c1cc(O)c(O)cc1O)OCCc1ccccc1`, the growth inhibition is 17% in experiment [1] (setting [7]); 50% in experiment [1] (setting [8]); 47.1% in experiment [1] (at 50.0 µM); 16% in experiment [2] (setting [7]); 61% in experiment [2] (setting [8]); 75.5% (active) in experiment [2] (at 50.0 µM). Further, the growth inhibition in experiment [3] (setting [7]) is 20%; in experiment [3] (setting [8]), 64%; in experiment [3] (at 50.0 µM) it was 69.8%; in experiment [4] (setting [7]), 32%; in experiment [4] (setting [8]) it was 33%; in experiment [4] (at 50.0 µM), 53.7%. The growth inhibition was 25% in experiment [5] (setting [7]); 68% in experiment [5] (setting [8]); 66% in experiment [5] (at 50.0 µM); 21% in experiment [6] (setting [7]); 75% (active) in experiment [6] (setting [8]); 68.5% in experiment [6] (at 50.0 µM).

For the compound `C/C(=N/NC(=S)Nc1ccc(C)cc1)c1ccccn1`, the growth inhibition in experiment [1] (setting [7]) is 31%; in experiment [1] (setting [8]), 99% (active); in experiment [1] (at 50.0 µM), 79.2% (active); in experiment [2] (setting [7]) it was 33%; in experiment [2] (setting [8]) it was 99% (active); in experiment [2] (at 50.0 µM) it was 84.9% (active). In addition, the growth inhibition in experiment [3] (setting [7]) is 32%; in experiment [3] (setting [8]), 99% (active); in experiment [3] (at 50.0 µM), 88.5% (active); in experiment [4] (setting [7]), -15%; in experiment [4] (setting [8]), 99% (active); in experiment [4] (at 50.0 µM) it was 88.3% (active). Also, the growth inhibition is -7% in experiment [5] (setting [7]); 99% (active) in experiment [5] (setting [8]); 90% (active) in experiment [5] (at 50.0 µM); 20% in experiment [6] (setting [7]); 99% (active) in experiment [6] (setting [8]); 87.9% (active) in experiment [6] (at 50.0 µM).

Regarding `CCCn1cc2c(SC)nc(SC)nc2n1`, the growth inhibition in experiment [1] (setting [7]) was -1%; in experiment [1] (setting [8]) it was 5%; in experiment [1] (at 50.0 µM) it was 98.1% (active); in experiment [2] (setting [7]), 0%; in experiment [2] (setting [8]), 46%; in experiment [2] (at 50.0 µM) it was 98.3% (active). Besides, the growth inhibition in experiment [3] (setting [7]) was -2%; in experiment [3] (setting [8]), 10%; in experiment [3] (at 50.0 µM), 97% (active); in experiment [4] (setting [7]), 2%; in experiment [4] (setting [8]) it was 38%; in experiment [4] (at 50.0 µM), 87.3% (active). The growth inhibition in experiment [5] (setting [7]) was 4%; in experiment [5] (setting [8]), 99% (active); in experiment [5] (at 50.0 µM) it was 99.5% (active); in experiment [6] (setting [7]), -3%; in experiment [6] (setting [8]), 14%; in experiment [6] (at 50.0 µM), 98.1% (active).

In the case of `CC(C)SC(=S)Nc1cc(Cl)c(Cl)cc1Cl`, the growth inhibition in experiment [1] (setting [7]) is 7%; in experiment [1] (setting [8]), 85% (active); in experiment [1] (at 50.0 µM), 99.5% (active); in experiment [2] (setting [7]), 6%; in experiment [2] (setting [8]) it was 86% (active); in experiment [2] (at 50.0 µM), 99.5% (active). Also, the growth inhibition in experiment [3] (setting [7]) is 10%; in experiment [3] (setting [8]) it was 98% (active); in experiment [3] (at 50.0 µM) it was 99.5% (active); in experiment [4] (setting [7]), -14%; in experiment [4] (setting [8]), 91% (active); in experiment [4] (at 50.0 µM), 99.3% (active). Also, the growth inhibition in experiment [5] (setting [7]) was -4%; in experiment [5] (setting [8]), 49%; in experiment [5] (at 50.0 µM), 98.9% (active); in experiment [6] (setting [7]) it was 1%; in experiment [6] (setting [8]), 92% (active); in experiment [6] (at 50.0 µM), 99.3% (active).

`O=C1C=CC(=O)C2C1Cc1ccccc1C2c1ccccc1` (stereo not given): the growth inhibition was 15% in experiment [1] (setting [7]); 97% (active) in experiment [1] (setting [8]); 98.8% (active) in experiment [1] (at 50.0 µM); 26% in experiment [2] (setting [7]); 98% (active) in experiment [2] (setting [8]); 99.3% (active) in experiment [2] (at 50.0 µM). The growth inhibition is 58% in experiment [3] (setting [7]); 98% (active) in experiment [3] (setting [8]); 99% (active) in experiment [3] (at 50.0 µM); 9% in experiment [4] (setting [7]); 92% (active) in experiment [4] (setting [8]); 98.8% (active) in experiment [4] (at 50.0 µM). Besides, the growth inhibition was 14% in experiment [5] (setting [7]); 98% (active) in experiment [5] (setting [8]); 98.8% (active) in experiment [5] (at 50.0 µM); 23% in experiment [6] (setting [7]); 98% (active) in experiment [6] (setting [8]); 98.5% (active) in experiment [6] (at 50.0 µM).
